hDAT+cocaine: changed hDAT dopamine uptake under cocaine IC80, either direction, primary screen, cocaine antagonist project, cell-based, LLC-PK1 hDAT, [14C]-dopamine uptake, MLSMR; LLC-PK1 hDAT cells, [14C]-dopamine uptake with cocaine IC80; actives deviate in either direction; Sodium-dependent dopamine transporter (Homo sapiens), Q01959; B-score at 10 µM; 1.3% of 110,000 active; AID 449768, 2010;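 active = Z score or B-score, a plate-position-corrected score, falls beyond the plate's 99.7% confidence bounds, in either direction; inactive = both scores lie inside the 99.7% bounds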;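 note: scored against the spread of the other compound wells on the same plate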
BAP1 block: inhibitors of BAP1 deubiquitinase, primary screen, biochemical, Ub-AMC fluorescence, kinetic; recombinant BAP1, Ub-AMC hydrolysis fluorescence kinetic; active compounds read low; Ubiquitin carboxyl-terminal hydrolase BAP1 (Homo sapiens), Q92560; 0.48% of 72,000 active; AID 436, 2006; calls only at 20 µM;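 active = activity remaining at or below 50% of control, provided the compound also passes the data quality filters; inactive = the rest, including low values that fail the filters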;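 note: 100% = DMSO wells rate and 0% = substrate alone blank rate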
D1 allo mod: D1 CRE-luciferase signal change, two-sided – cell-based, HEK293 D1, dopamine EC30, D1 allosteric modulator project, primary screen; 5.9% of 58,000 active; B-score at 10 µM; dopamine EC30 potentiation; actives deviate in either direction;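 active = luminescence count or its row- and column-corrected plate score outside the 99.7% band of the plate's sample wells, on either side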
* hit, by the source's call; i = inactive; nt = no result given. The full list was thinned out, with hits kept by preference.

SMILES	hDAT+cocaine	BAP1 block	D1 allo mod
Cc1ccc(NCc2nc3ccccc3n2C)cc1	-1.3	i	-4.1*
COc1cc2c(C(=O)NCc3ccccn3)cn(C)c(=O)c2cc1OC	-0.088	nt	0.14
COc1ccc(Br)cc1C1NC(=O)NC(C)=C1C(=O)N(C)C (stereo not drawn)	0.26	nt	nt
CCOC(=O)c1cnc(-n2nc(C)cc2C)nc1NCc1ccc2c(c1)OCO2	-7*	i	0.59
CCCCn1c(=O)[nH]c(=O)c2c1nc(CN1C(=O)c3ccccc3S1(=O)=O)n2CCC	1.9	i	9.8*
CCCCn1c(SCC(=O)O)nc2ccccc21	-0.51	i	-1.7
CCN1CCN(C(c2cccs2)C(C)NC(=O)c2ccco2)CC1 (stereo not drawn)	-0.65	i	-1.4*
CCOC(=O)c1ccccc1NC(=O)c1ccc(OC)c(OC)c1	nt	i	nt
CC(=O)Nc1nc2nc(-c3ccccc3)cc(-c3ccccc3)n2n1	-0.34	nt	nt
CCOc1ccccc1NC(=O)c1ccc(NC(=O)c2ccco2)cc1	3.9*	nt	nt
O=C(CSc1nc2ccccc2o1)Nc1ccccc1N1CCOCC1	-1.2	nt	nt
COc1ccc(CC(=O)Nc2ccc(-c3cn4ccccc4n3)cc2)cc1OC	-0.41	nt	nt
CCCc1nn(C)c2c1C(c1cccnc1)C(C#N)=C(N)O2 (stereo not drawn)	-0.89	i	nt
CC1(C)Cc2ccccc2C(CCl)=N1	nt	i	nt
COCCOC(=O)c1c(C)nc(SCC(=O)Nc2ccc(C)cc2)c(C#N)c1-c1ccco1	0.11	i	nt
Cc1ccc(N2C(=O)C(N3C(=O)c4ccc([N+](=O)[O-])cc4C3=O)C2c2ccc3c(c2)OCO3)cc1F (stereo not drawn)	nt	i	nt
N#Cc1cccc2cnccc12	-2.9*	i	-0.91
Cc1nnc(NC(=O)CSc2nnc(Cc3cccn3C)n2CCc2ccccc2)s1	0.36	i	0.19
COCCOC(=O)c1c(C)nc(SCC(=O)Nc2cccc3ccccc23)c(C#N)c1-c1ccco1	-8.2*	nt	nt
Nc1ccc(C(=O)Nc2nc3ccccc3s2)cc1	0.42	nt	-6.6*
CN(C)c1ccc(NC(=O)C2CC3CCCC(C2)C3=O)cc1 (stereo not drawn)	nt	i	nt
CCOc1ccccc1C(=O)Nc1ccc(CC)cc1	nt	i	nt
O=C(CSc1n[nH]c(-c2cccs2)n1)N1CCN(S(=O)(=O)c2ccccc2)CC1	-0.18	i	0.21
CC(C)(C)C1=Nn2c(nnc2-c2n[nH]c3c2CCC3)SC1	0.041	i	0.81
O=C(C1CCC1)N1CCc2cc(S(=O)(=O)N3CCc4ccccc4C3)ccc21	-0.63	i	1.9
SMILES	hDAT+cocaine	BAP1 block	D1 allo mod
COc1ccc(C2(C(N)=O)CCCCC2)cc1OC	-1.9	i	8.5*
CC(=O)Nc1ccc(C(=O)CSc2nc(N)cc(=O)[nH]2)cc1	nt	i	nt
CCOC(=O)N1CCN(C(=O)c2ccc3c(=O)n(Cc4ccccc4)c(=S)[nH]c3c2)CC1	0.31	i	0.44
CC(=O)Nc1nc(-c2ccccc2)nc(C)c1C(C)=O	-8.5*	i	0.033
CCCCOC(=O)n1c(SCC(=O)N(C)C)nc2ccccc21	0.76	nt	-7.3*
S=C(Nc1ccccn1)c1ccccn1	2.4*	i	-2.6*
Cc1ccc(-n2c(=O)[nH]c3c(C(N)=O)nc(-c4ccc(C)o4)nc32)cc1	nt	i	1.6
O=C(CCN1C(=O)COc2ccccc21)NCCCN1CCN(c2ccccc2F)CC1	1.3	i	-3.1*
Cc1nc2ccccc2c2oc(C(=O)NCCCN3CCCC3=O)cc12	1.4	i	-0.048
CCOc1ccc(N2C(=O)CC(NCC(=O)OC)C2=O)cc1 (stereo not drawn)	nt	i	nt
CC1CC(C)CN(CCOc2ccc(Cl)cc2Cl)C1 (stereo not drawn)	-8.3*	nt	nt
CCOC(=O)C1=C(c2ccccc2)NC(=O)NC1c1ccccc1Cl (stereo not drawn)	nt	i	nt
Cc1ccc(C2=NC(C)(C)N=C2SCC(=O)Nc2ccc(Cl)cc2)cc1	-7.4*	nt	nt
CCOc1ccc(C2NC(=O)NC(C)=C2C(=O)OCCSCC)cc1 (stereo not drawn)	nt	i	nt
COc1ccc(CNC(=O)c2nn3c(c2Cl)NC(c2cccs2)CC3C(F)(F)F)cc1 (stereo not drawn)	nt	i	nt
O=C(Nc1ccc(-c2nc3ccccc3s2)c(O)c1)c1cc(=O)c2ccccc2o1	nt	i	nt
CCOC(=O)c1ccc(NC(=O)C2CCCN2S(=O)(=O)c2ccc(C)cc2)cc1 (stereo not drawn)	nt	i	nt
